Assay results: the supplement of paper PMC10849652
About 7,900 targets were measured; listed, in parts, are those with a hit and a random draw of the rest. About 0.6% of all pairs of compound and target were hits. Values without a mark were called inactive.

Legend:
Test in all cases: log2 fold change, soluble protein after heating vs DMSO (PISA); higher = thermal stabilisation; K562 cells, 10 uM, 30 min; active = over 0.2 and 3.5 SD of the protein, either way, in both replicates (recomputed)
IRAK-1-4 Inhibitor I = compound: C1COCCN1CCN2C3=CC=CC=C3N=C2NC(=O)C4=CC(=CC=C4)[N+](=O)[O-] [IRAK-1-4 Inhibitor I]
Summary of the method: (§1)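 Values are thermal stability changes relative to control samples and are taken from duplicates. They are stated as log2 fold changes. Before quantification by TMTpro 16plex LC-MS/MS with equalised channel sums, K562 cells at 2×10^6 cells/mL were treated with 10 μM compound for 30 min, heated in aliquots for 3 min across 48°C-58°C, pooled, extracted in PBS with 0.5% NP-40 at 4°C, and centrifuged at 21,000xg for 90 min to give the soluble supernatant.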

ibrutinib = compound: C=CC(=O)N1CCC[C@@H](n2nc(-c3ccc(Oc4ccccc4)cc3)c3c(N)ncnc32)C1 [ibrutinib]
Summary of the method: as §1

[1] = compound: CC(=O)c1cnc2ccc(-c3cc(Cl)c(O)c(Cl)c3)nc2c1N[C@H]1CC[C@H](CN(C)C)CC1
Summary of the method: as §1

ralimetinib = compound: CC(C)(C)Cn1c(N)nc2ccc(-c3[nH]c(C(C)(C)C)nc3-c3ccc(F)cc3)nc21 [ralimetinib]
Summary of the method: as §1

[2] = compound: CC(C)(O)CC(=O)NCCn1ccc2ncnc(Nc3ccc(Oc4cccc(C(F)(F)F)c4)c(Cl)c3)c21
Summary of the method: as §1

[3] = compound: CC(C)C1=C2N=C(C=C(N2N=C1)NCC3=CC=CC=C3)NCCCCCCN
Summary of the method: as §1

[4] = compound: CC(C)C[C@@H](C=O)NC(=O)[C@H](CC(C)C)NC(=O)[C@H](CC(C)C)NC(=O)OCc1ccccc1
Summary of the method: as §1

pinometostat = compound: CC(C)N(C[C@H]1O[C@@H](n2cnc3c(N)ncnc32)[C@H](O)[C@@H]1O)[C@H]1C[C@@H](CCc2nc3cc(C(C)(C)C)ccc3[nH]2)C1 [pinometostat]
Summary of the method: as §1

[5] = compound: CC1=C(C(CC(=O)N1)C2=CC=C(C=C2)C(F)(F)F)C(=O)NC3=C(C=C4C(=C3)C=NN4)F
Summary of the method: as §1

[6] = compound: CC1=C(C2=C(C=C1)C(=O)C3=CC=CC=C3N2CCCN)C
Summary of the method: as §1

Sequence of UniProt Q96EK5 (Q96EK5 whole entry, looked up): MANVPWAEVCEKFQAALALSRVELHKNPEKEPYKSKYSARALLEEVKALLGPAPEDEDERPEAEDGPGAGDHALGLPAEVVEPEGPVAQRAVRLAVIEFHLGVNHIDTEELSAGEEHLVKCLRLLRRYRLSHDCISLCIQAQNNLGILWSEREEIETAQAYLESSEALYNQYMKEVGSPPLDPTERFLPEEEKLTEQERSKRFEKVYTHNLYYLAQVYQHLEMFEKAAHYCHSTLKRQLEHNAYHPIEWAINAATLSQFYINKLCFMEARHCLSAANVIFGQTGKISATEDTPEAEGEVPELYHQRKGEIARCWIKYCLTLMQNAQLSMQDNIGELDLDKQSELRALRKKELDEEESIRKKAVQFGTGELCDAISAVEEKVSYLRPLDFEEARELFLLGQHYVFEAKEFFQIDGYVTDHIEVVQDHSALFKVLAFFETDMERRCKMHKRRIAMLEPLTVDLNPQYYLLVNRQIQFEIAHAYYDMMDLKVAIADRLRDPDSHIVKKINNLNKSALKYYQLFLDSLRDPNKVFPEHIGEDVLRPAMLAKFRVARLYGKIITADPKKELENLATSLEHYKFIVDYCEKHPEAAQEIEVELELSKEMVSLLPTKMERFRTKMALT
Sequence of UniProt Q9Y383 (Q9Y383 whole entry, looked up): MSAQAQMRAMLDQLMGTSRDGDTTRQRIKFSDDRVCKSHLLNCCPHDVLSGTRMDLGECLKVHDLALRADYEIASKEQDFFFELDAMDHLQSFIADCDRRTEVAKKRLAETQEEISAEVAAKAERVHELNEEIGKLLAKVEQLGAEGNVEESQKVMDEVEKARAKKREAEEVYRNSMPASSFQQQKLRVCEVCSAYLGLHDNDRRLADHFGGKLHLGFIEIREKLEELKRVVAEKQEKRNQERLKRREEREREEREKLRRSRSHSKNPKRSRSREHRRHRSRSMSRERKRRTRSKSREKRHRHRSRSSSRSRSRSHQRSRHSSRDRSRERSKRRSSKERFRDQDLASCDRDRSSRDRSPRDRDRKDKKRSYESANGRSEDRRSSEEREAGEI
Sequence of UniProt Q8TBB5 (Q8TBB5 whole entry, looked up): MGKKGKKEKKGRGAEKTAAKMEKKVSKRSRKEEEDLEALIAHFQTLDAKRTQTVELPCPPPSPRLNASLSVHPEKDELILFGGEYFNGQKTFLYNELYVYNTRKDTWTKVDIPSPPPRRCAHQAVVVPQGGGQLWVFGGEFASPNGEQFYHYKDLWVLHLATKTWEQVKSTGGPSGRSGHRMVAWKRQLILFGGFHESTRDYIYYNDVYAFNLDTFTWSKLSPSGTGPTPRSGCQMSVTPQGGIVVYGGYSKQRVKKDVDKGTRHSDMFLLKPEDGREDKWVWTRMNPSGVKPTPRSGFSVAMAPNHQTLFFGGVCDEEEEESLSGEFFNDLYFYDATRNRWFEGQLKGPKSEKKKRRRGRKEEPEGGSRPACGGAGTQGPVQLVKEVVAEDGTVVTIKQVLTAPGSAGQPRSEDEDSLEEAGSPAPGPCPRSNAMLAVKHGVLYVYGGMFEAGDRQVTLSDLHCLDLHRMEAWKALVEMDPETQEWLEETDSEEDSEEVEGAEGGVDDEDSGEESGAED
Sequence of UniProt Q99661 (Q99661 whole entry, looked up): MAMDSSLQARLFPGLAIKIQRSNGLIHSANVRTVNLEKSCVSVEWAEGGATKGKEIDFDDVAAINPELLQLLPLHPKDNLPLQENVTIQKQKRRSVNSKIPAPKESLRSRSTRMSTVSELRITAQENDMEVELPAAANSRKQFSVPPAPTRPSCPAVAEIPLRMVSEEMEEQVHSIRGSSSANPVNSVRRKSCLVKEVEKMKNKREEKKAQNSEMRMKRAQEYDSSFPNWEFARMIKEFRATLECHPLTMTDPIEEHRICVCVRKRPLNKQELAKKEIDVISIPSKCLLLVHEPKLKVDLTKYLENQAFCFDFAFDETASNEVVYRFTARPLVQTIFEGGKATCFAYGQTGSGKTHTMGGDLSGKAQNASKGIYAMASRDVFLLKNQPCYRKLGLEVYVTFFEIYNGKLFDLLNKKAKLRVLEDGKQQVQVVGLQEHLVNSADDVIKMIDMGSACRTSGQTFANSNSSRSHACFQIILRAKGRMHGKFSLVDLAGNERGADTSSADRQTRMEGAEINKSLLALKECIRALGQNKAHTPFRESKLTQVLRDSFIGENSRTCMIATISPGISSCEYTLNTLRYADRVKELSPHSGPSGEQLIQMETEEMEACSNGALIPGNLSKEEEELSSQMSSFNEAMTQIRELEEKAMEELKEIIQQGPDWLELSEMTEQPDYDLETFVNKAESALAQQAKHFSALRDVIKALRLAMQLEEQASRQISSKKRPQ
Sequence of UniProt Q9H1B7 (Q9H1B7 whole entry, looked up): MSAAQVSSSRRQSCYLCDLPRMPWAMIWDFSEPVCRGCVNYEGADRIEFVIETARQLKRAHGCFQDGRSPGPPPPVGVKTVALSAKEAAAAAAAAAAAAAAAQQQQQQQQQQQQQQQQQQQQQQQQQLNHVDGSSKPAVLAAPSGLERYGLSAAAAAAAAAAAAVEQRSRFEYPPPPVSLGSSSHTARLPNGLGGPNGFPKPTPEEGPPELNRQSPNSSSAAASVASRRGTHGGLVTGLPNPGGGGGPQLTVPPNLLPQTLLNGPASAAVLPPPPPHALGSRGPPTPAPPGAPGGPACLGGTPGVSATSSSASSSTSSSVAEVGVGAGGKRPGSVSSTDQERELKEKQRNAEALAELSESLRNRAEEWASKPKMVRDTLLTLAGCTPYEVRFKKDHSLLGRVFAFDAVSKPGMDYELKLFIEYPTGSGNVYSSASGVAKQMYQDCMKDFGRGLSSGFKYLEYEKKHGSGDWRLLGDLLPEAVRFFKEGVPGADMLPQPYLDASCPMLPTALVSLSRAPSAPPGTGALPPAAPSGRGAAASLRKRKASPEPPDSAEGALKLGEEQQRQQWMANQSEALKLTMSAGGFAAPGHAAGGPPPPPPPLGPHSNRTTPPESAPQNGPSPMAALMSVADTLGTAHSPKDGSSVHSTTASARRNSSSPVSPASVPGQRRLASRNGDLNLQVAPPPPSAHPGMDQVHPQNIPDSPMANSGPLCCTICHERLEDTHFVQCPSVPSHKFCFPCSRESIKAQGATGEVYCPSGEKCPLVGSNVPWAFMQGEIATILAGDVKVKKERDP
Sequence of UniProt P01130 (P01130 whole entry, looked up): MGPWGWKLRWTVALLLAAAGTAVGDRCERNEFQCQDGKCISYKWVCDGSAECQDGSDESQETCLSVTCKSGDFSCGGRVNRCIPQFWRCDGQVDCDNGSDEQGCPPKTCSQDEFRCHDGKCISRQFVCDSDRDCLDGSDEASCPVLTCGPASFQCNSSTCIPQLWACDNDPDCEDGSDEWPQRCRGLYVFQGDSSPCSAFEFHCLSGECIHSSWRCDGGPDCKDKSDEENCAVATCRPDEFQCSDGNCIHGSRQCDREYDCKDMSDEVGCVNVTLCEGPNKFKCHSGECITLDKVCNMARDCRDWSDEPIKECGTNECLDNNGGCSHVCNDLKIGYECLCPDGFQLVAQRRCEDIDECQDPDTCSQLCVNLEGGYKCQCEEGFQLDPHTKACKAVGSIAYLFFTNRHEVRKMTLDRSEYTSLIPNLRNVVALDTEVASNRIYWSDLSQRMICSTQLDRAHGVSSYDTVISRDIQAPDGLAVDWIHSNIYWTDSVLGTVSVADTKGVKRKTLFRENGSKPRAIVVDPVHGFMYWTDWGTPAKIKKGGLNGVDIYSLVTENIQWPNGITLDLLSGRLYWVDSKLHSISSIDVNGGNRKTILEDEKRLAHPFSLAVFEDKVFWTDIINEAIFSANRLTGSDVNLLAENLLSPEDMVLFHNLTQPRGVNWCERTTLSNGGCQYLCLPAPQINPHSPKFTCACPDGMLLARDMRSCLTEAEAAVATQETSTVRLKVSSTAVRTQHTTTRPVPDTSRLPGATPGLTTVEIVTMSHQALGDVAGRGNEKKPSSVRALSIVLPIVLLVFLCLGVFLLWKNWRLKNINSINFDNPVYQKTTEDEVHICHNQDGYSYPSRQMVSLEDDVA
Sequence of UniProt Q32MZ4 (Q32MZ4 whole entry, looked up): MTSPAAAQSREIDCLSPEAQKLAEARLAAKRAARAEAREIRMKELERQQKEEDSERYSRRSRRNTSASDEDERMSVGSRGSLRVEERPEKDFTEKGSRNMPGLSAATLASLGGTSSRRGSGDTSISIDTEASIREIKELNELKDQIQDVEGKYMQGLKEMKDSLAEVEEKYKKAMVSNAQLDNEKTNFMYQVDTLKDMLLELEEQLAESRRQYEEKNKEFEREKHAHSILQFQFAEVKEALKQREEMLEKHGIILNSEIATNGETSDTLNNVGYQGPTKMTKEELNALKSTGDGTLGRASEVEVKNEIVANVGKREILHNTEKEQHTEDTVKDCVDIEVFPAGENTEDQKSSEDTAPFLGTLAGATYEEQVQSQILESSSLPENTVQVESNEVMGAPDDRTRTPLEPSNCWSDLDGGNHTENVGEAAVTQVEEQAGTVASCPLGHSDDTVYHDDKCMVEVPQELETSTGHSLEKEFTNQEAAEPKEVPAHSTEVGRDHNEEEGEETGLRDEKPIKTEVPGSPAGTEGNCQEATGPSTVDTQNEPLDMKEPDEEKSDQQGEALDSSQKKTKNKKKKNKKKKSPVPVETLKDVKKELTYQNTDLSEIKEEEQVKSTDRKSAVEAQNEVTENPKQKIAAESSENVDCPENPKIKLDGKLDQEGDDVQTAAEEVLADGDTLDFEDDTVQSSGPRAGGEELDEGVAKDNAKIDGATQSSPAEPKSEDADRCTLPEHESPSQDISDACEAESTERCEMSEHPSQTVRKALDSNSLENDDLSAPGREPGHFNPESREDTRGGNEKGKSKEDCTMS
Sequence of UniProt Q13257 (Q13257 whole entry, looked up): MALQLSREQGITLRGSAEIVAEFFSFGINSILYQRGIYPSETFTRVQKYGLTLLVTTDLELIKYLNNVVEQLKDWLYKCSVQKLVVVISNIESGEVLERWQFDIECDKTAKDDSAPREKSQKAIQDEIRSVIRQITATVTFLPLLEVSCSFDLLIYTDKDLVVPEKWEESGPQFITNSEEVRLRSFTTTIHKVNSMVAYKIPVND

| Target | log2 fold change (IRAK-1-4 Inhibitor I) | log2 fold change (ibrutinib) | log2 fold change [1] | log2 fold change (ralimetinib) | log2 fold change [2] | log2 fold change [3] | log2 fold change [4] | log2 fold change (pinometostat) | log2 fold change [5] | log2 fold change [6] |
| --- | --- | --- | --- | --- | --- | --- | --- | --- | --- | --- |
| LARP4B (UniProt Q92615) | -0.122 | 0.007 | -0.048 | 0.135 | 0.018 | -0.213 | 0.002 | 0.143 | 0 | 0.034 |
| MIEN1 (UniProt Q9BRT3) | 0.105 | -0.029 | -0.051 | -0.075 | -0.091 | 0.074 | -0.036 | 0.019 | 0.004 | 0.045 |
| MAD2L1 (UniProt Q13257) | 0 | -0.095 | 0.008 | -0.004 | -0.057 | -0.112 | -0.018 | 0.031 | -0.004 | -0.033 |
| LDAH isoform 2 (UniProt Q9H6V9) | 0.039 | 0.066 | -0.039 | 0.077 | 0.464 (active) | -0.286 (active) | 0.019 | 0 | -0.053 | 0.073 |
| IMMT isoform 2 (UniProt Q16891) | 0.053 | -0.011 | 0.022 | 0.054 | 0.051 | 0.015 | -0.028 | 0.058 | 0.035 | -0.106 |
| ILK (UniProt Q13418) | 0.029 | 0.004 | -0.029 | 0.027 | -0.081 | -0.094 | 0.128 | 0.083 | -0.005 | 0.01 |
| IKZF1 (UniProt Q13422) | -0.017 | 0.041 | -0.069 | -0.036 | -0.015 | -0.016 | 0.011 | 0.01 | 0.02 | 0.275 |
| ME2 (UniProt P23368) | 0.009 | -0.039 | 0.213 | -0.003 | 0.036 | 0.152 | 0.025 | -0.021 | -0.048 | -0.042 |
| KHDRBS1 (UniProt Q07666) | -0.069 | 0.038 | -0.002 | 0.016 | 0.073 | -0.039 | 0.017 | -0.052 | -0.012 | 0.621 (active) |
| KLHDC4 (UniProt Q8TBB5) | -0.008 | -0.011 | -0.008 | 0.062 | 0.002 | 0.065 | 0.017 | 0.199 | -0.123 | 0.159 |
| MAGI1 (UniProt Q96QZ7) | 0 | 0.057 | -0.071 | 0.014 | 0.032 | -0.009 | 0.01 | 0.025 | -0.016 | 0.07 |
| MAGEC2 (UniProt Q9UBF1) | -0.003 | -0.02 | 0.108 | 0.093 | 0.058 | -0.059 | 0.05 | -0.003 | -0.035 | -0.318 (active) |
| MAP3K4 isoform 2 (UniProt Q9Y6R4) | 0.049 | 0 | 0.198 | 0.007 | -0.014 | -0.027 | -0.023 | 0.014 | -0.033 | 0.002 |
| KIF2C (UniProt Q99661) | -0.111 | -0.033 | -0.058 | 0.028 | -0.069 | -0.065 | 0.035 | 0.031 | -0.008 | 0.028 |
| LENG8 (UniProt Q96PV6) | -0.122 | 0 | -0.173 | -0.13 | -0.389 | -0.646 (active) | 0.107 | -0.071 | 0.031 | 0.15 |
| KIFBP (UniProt Q96EK5) | -0.019 | 0.011 | -0.033 | -0.02 | -0.045 | -0.172 | 0.2 | 0.019 | -0.034 | 0.054 |
| MAP3K7 (UniProt O43318) | -0.123 | -0.061 | -0.075 | 0.035 | -0.207 | -0.159 | 0.05 | 0.102 | 0.024 | 0.006 |
| L2HGDH (UniProt Q9H9P8) | 0.095 | 0.028 | -0.065 | 0.003 | -0.092 | -0.069 | -0.026 | 0 | -0.018 | 0.029 |
| ITIH4 (UniProt Q14624) | 0.043 | 0.147 | 0.041 | -0.044 | 0.17 | 0.045 | -0.113 | -0.117 | 0.251 | -0.148 |
| LUC7L2 (UniProt Q9Y383) | -0.207 | -0.026 | -0.646 (active) | 0.111 | 0.031 | -0.134 | -0.04 | -0.048 | 0.009 | -0.037 |
| MAP3K20 (UniProt Q9NYL2) | -0.043 | -0.167 | -0.654 (active) | 0.019 | -0.032 | 0.034 | 0.052 | 0.099 | 0.073 | 0.027 |
| LRBA (UniProt P50851) | 0.015 | -0.02 | -0.006 | -0.023 | -0.059 | -0.091 | 0.005 | 0.008 | -0.005 | -0.004 |
| LAMP2 (UniProt P13473) | 0.063 | 0.042 | -0.083 | -0.12 | -0.007 | -0.033 | 0.004 | -0.077 | -0.139 | 0.066 |
| IRF2BPL (UniProt Q9H1B7) | 0.031 | 0.038 | 0.008 | 0.013 | -0.18 | 0.076 | 0.063 | -0.206 | 0.044 | 0.093 |
| MARK2 (UniProt E9PC69) | -0.156 | -0.047 | -2.09 (active) | 0.031 | -0.047 | -0.581 | 0.049 | 0.078 | 0.077 | 0.034 |
| LDLR (UniProt P01130) | 0.03 | -0.015 | -0.106 | -0.025 | 0.072 | -0.009 | 0.171 | -0.011 | 0.019 | -0.058 |
| LRRFIP1 (UniProt Q32MZ4) | 0.014 | 0.019 | 0.027 | -0.003 | 0.063 | 0.084 | 0.011 | 0 | 0 | -0.043 |
| MAPK8 isoform 3 (UniProt P45983) | 0.034 | -0.081 | 0.936 (active) | 0.271 | -0.071 | 0.012 | -0.002 | 0.05 | -0.02 | -0.1 |
| MAP4 (UniProt E7EVA0) | -0.058 | -0.036 | -0.022 | 0.088 | 0.013 | -0.025 | 0.049 | 0.104 | -0.046 | 0.027 |
| KPNA1 (UniProt P52294) | -0.046 | -0.073 | 0.062 | 0.089 | -0.022 | 0.084 | 0.123 | 0.071 | -0.05 | -0.26 (active) |
